The full list was thinned out, with hits kept by preference.
Dicer inh: blocks human Dicer maturation of pre-miR-21 | Q9UPY3 | z-score at 25 µM | 47,000 tested, 6% active | cat-ELCCA pre-miR-21 Dicer processing, chemiluminescence; stronger effect = higher value; in the data active means z-score above about 3, passing the limit was not always enough;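 further: plate controls were vehicle for no effect and no enzyme for full effect; higher signal means more uncleaved substrate so more Dicer inhibition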
Target sequence (Q9UPY3 whole entry, looked up): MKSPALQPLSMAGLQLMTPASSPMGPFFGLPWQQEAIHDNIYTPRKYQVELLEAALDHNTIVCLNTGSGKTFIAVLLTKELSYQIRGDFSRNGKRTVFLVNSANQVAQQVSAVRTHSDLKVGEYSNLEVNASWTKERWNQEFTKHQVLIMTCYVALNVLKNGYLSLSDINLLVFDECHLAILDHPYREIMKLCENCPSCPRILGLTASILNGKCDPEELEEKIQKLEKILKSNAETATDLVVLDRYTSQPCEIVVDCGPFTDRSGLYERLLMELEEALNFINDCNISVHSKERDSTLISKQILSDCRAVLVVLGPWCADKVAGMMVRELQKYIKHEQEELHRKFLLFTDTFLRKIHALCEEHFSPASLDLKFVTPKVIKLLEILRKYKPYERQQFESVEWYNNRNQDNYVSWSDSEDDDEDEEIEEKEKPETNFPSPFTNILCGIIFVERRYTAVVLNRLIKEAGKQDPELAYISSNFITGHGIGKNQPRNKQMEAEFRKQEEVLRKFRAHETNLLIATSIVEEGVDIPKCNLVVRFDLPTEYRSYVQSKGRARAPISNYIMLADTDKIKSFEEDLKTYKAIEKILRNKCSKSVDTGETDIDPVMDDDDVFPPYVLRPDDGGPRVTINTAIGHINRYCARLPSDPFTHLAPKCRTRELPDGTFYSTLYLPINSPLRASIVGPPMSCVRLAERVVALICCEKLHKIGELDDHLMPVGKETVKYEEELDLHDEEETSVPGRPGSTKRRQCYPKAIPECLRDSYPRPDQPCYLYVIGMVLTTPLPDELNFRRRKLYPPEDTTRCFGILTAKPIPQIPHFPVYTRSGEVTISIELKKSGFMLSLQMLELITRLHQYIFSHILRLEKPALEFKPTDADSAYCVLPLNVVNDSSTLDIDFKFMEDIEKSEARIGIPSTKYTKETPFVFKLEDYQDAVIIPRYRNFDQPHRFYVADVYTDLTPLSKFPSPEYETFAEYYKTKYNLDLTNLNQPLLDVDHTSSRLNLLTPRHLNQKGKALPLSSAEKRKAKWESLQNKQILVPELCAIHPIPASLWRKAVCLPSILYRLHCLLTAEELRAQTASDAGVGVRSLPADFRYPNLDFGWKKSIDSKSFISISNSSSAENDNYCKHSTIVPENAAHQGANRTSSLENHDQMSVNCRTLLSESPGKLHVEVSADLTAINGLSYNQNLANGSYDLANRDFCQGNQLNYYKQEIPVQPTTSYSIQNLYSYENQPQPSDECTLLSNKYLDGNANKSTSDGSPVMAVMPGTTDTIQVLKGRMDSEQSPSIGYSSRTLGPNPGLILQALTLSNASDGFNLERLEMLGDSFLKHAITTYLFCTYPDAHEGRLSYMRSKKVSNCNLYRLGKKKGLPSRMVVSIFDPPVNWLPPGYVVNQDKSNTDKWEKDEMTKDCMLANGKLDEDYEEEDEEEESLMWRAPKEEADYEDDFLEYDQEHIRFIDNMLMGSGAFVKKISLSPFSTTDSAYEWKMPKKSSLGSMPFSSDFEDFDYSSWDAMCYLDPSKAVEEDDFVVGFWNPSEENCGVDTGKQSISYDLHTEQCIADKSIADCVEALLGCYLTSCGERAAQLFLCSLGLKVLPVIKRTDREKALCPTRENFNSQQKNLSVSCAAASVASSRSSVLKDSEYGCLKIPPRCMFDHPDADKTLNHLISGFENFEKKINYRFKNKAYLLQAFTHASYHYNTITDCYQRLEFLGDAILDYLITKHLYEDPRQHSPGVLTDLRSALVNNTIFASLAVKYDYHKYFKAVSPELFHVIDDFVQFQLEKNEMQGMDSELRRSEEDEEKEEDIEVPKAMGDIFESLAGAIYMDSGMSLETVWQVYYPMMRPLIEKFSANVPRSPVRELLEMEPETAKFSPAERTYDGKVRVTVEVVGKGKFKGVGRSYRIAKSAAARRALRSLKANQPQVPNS
Numbers without * were called inactive.

SMILES	Dicer inh
O=C1CC(c2nc3ccccc3[nH]2)CN1c1ccccc1 (configuration not stated)	1.71
CCCCNC(=O)n1c(=O)oc2cc(Cl)ccc21	0.35
COC(=O)N1C2C=CC(C2)C1(C(F)(F)F)C(F)(F)F (configuration not stated)	-1.44
CC(C)(C)C(=O)ON=C(c1cccs1)c1cccs1	-1.42
Cc1onc(-c2ccccc2)c1CNS(=O)(=O)c1ccc2c(c1)N(C)CCO2	0.24
Cc1c(C(=O)O)sc2nc(-c3ccc(Cl)cc3)nn12	2.53
O=C(Oc1ccc(Cl)cc1)c1ccc2snnc2c1	0.88
Cc1ccc(S(=O)(=O)Oc2c(Cc3ccccc3)c(=O)n(C)c3ccccc23)cc1	3.77*
CSc1ssc(=Nc2ccc(C)c(Cl)c2)c1-c1ccccc1	-0.32
CC(=O)N1N=C(c2ccc(Br)cc2)OC1c1ccc(F)cc1 (configuration not stated)	3.17*
CC1=CC2(C)C3C(=O)N(c4cc(Cl)cc(Cl)c4)C(=O)C3C1C1C(=O)N(c3cc(Cl)cc(Cl)c3)C(=O)C12 (configuration not stated)	1.29
CCOC(=O)CCCSc1nc(N)c2c3c(sc2n1)CCCC3	3.13*
CSc1cc(-c2ccc(Oc3ccccc3)cc2)nn1C(=O)c1ccccc1	0.1
COc1ccc(CN2CCN(Cc3cccc4ccccc34)CC2)c(OC)c1	0.34
CCCCc1c(C)c(C#N)c2nc3ccccc3n2c1N1CCN(CCO)CC1	2.54
O=c1[nH]cnc2c1cnn2-c1ccccc1	3.6*
Fc1ccc(OCc2nn3c(-c4ccccc4Cl)nnc3s2)cc1	1.13
COc1ccc(/C(C)=N/N=C(\C)c2ccc(OC)cc2)cc1	-0.68
O=C(NCC1CCCO1)c1nn2c(C(F)(F)F)c3c(nc2c1Cl)-c1ccccc1CC3 (configuration not stated)	2.86
O=C(Cn1nc2sc3ccccc3n2c(=O)c1=O)c1ccc(Cl)cc1	7.1
Cc1ccc(S(=O)(=O)N/N=C/c2ccc(Cl)c(Cl)c2)cc1	-0.62
Cc1ccc(C)c(C(Nc2ccccn2)c2ccc3cccnc3c2O)c1 (configuration not stated)	8.98
Cc1ccc(C2C(C#N)=C(N)Oc3n[nH]c(C)c32)o1 (configuration not stated)	-4.82
COc1ccc(NS(=O)(=O)c2sc(Cl)cc2Br)c(OC)n1	0
CCc1cc2c(=O)c(-c3nc4ccccc4[nH]3)coc2c(CN2CCCC(C)C2)c1O (configuration not stated)	3.32*
SMILES	Dicer inh
O=C(Nc1sc2c(c1C(=O)O)CCCC2)c1ccco1	0.04
O=C(O)CCC(=O)N1c2ccccc2NC2=C(C(=O)CC(c3ccccc3)C2)C1c1cccnc1 (configuration not stated)	2.09
COc1ccc(Cn2c(=O)oc3ccccc32)cc1OC	-0.24
CC(C)c1nnc(NC(=O)C2c3ccccc3Oc3ccccc32)s1	0.88
CSCCC1Oc2ccc(Cl)cc2C2CC(c3ccccc3O)=NN12 (configuration not stated)	-1.13
CNc1nc(C23CC4CC(CC(C4)C2)C3)ns1	1.73
CN1CCN(C(=O)CCC(=O)O)CC1	-0.72
CCOc1ccc(/C=C/c2nc(-c3cccc(C)c3)no2)cc1OCC	0.92
C/C(=N\Nc1nc2c(c(=O)n(Cc3ccc(Cl)cc3Cl)c(=O)n2C)n1C)c1ccccc1	-0.91
COC(=O)c1ccc(C2Nc3ccc(C)cc3-c3cc(C)nn32)cc1 (configuration not stated)	-0.59
COc1ccc(NC(=O)c2cnn3c2NC(c2ccco2)CC3C(F)(F)F)c(OC)c1 (configuration not stated)	2.98
O=C1CC(NCCc2c[nH]c3ccccc23)C(=O)N1c1ccc(Cl)cc1 (configuration not stated)	-0.41
CC(C)(C)NC(=O)CSc1nnc(NC(=O)Cn2c(=O)oc3ccccc32)s1	1.62
CC[C@H]1OC(=O)[C@H](C)[C@@H](O[C@H]2C[C@@](C)(OC)[C@@H](O)[C@H](C)O2)[C@H](C)[C@@H](O[C@@H]2O[C@H](C)C[C@H](N(C)C)[C@H]2O)[C@](C)(O)C[C@@H](C)/C(=N\OCOCCOC)[C@H](C)[C@@H](O)[C@]1(C)O	-1.17
c1ccc(CCNc2ncnc3scc(-c4ccccc4)c23)cc1	0.11
Nc1cccc(NC(=O)c2ccccc2O)c1	5.88*
O=C1COc2ccccc2N1C(=O)c1ccc(Cl)cc1	-0.58
COc1cccc(NC(=O)N2c3ccccc3Sc3ccccc32)c1	0.05
Clc1ccc(-c2nc3cc(CN4CCCCC4)ccc3o2)cc1	4.3*
CCSC(SCC)[C@H](O)[C@@H](O)[C@@H](O)CO	-0.47
CSC(=O)NC(=O)c1cccc(=O)o1	0.2
Cc1c(CN2CCc3ccccc3C2)sc2ccccc12	4.82*
COC(=O)c1ccc2c(c1)C1C=CCC1[C@@H](c1ccc(C(=O)O)cc1)N2 (some centres not stated)	-1.66
Nc1ccc(-c2nc3cc(Cl)ccc3o2)cc1	3.19*
COc1ccc(N2C(=O)CSC2=O)cc1	1.77
SMILES	Dicer inh
O=S(=O)(c1ccccc1)N1CCSC1c1ccc(Cl)cc1 (configuration not stated)	-1.03
CCOC(=O)C1=C(c2ccccc2)Nc2ncnn2C1c1cccc(Br)c1 (configuration not stated)	3.25*
O=C1/C(=C/c2ccco2)CC/C1=C\c1ccco1	31.3*
CCCOC(=O)C1=C(C)NC2=C(C(=O)CCC2)C1c1cccc(Br)c1 (configuration not stated)	-0.63
CCS(=O)(=O)Nc1c(C)n(C)n(-c2ccccc2)c1=O	1.74
O/N=C/c1c(-c2ccccc2)nc2n1CCS2	-3.33
Cc1nc2cc(Cl)ccc2c(=O)n1CC1CCCO1 (configuration not stated)	-1
S=C1NCN(C(Cc2ccccc2)c2ccccc2)CN1 (configuration not stated)	-1.98
Cn1nc2sc3ccccc3n2c(=O)c1=O	-1.49
O=C(O)CCCc1c[nH]c2ccccc12	0.68
CCOC(=O)NC1=C(C#N)C=Nc2ccccc2N1	22.9*
C/C=C/C(=O)N(CC)c1ccccc1C	3.57*
Cn1c2c(c(=O)n(C)c1=O)CN(CCCC(=O)O)CN2	-1.85
O=C1CC(c2nc3ccccc3n2Cc2ccccc2Cl)CN1c1ccccc1 (configuration not stated)	4*
COCCNC(=O)C(=O)NC1CC(C)(C)NC(C)(C)C1	-0.81
COC(=O)n1c(=O)oc2cc(Cl)ccc21	1.38
Cc1csc(C(=O)O/N=C/c2ccc(C#N)cc2)c1	1.52
O=C(Cn1c(=O)sc2ccccc21)Nc1nnc(SCc2ccccc2)s1	2.86
COc1ccc(NC(=O)c2cc3n(n2)C(C(F)(F)F)CC(c2ccco2)N3)cc1 (configuration not stated)	-1.29
CCOC(=O)/C(C#N)=C/NN(C)c1ccccc1[N+](=O)[O-]	-0.25
COc1ccc(N(C)CC(=O)O)c(C(=O)O)c1	0.85
COc1ccc(-c2nn(-c3ccccc3)cc2C2CC(c3ccco3)=NN2S(C)(=O)=O)cc1 (configuration not stated)	0.22
N/C(=N\OC(=O)C(Cl)(Cl)Cl)c1ccc(OCc2ccccc2)cc1	0
O=C(Nc1ccc(F)cc1)c1ccccc1NC(=S)Nc1ccccc1Cl	0.46
CC(C)N(Cc1ccc(N(C)C)cc1)C(=S)Nc1ccc(Cl)c(Cl)c1	0.97
CCSCCOC(=O)C1=C(C)NC2=C(C(=O)CCC2)C1c1ccc(Cl)cc1 (configuration not stated)	4.18*
CC(C)n1cnc2cc(NCc3ccco3)ccc21	-0.27
Cc1ccsc1Cn1c(C)ccc1C	-1.98
